Screening results as filed in PubChem BioAssay.
Sampled rows, rich in hits. Any-hit rate of the full collection: about 5.1%.
CRFBP-R2 agonist: agonists of human CRF-binding protein/CRF-R2 receptor complex | HEK293 CRF-R2/CRF-BP, calcium dye fluorescence (FLIPR); percent of saturating CRF peptide response | activation, % at 13.2 µM | 0.46% of 350,000 active;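 active = activation of at least 50%, plus an integration ratio under a set limit after plate pattern correction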;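 also: plate controls were neutral control wells without compound for no effect and CRF at EC100 for full effect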
TMEM16A act: activators or potentiators of mouse TMEM16A chloride channel. 0.3% of 340,000 active. Q8BHY3. HEK293 TMEM16A/YFP-H148Q/I152L, iodide quench fluorescence; active compounds read low. B-score at 10 µM;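 active = fluorescence-ratio B-score plate-corrected deviation score at least 3 library SD below zero, with starting fluorescence score within 5 deviations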;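 also: channel opened by trigger with iodide after compound preincubation; score built on the fluorescence ratio of max minus min over baseline; more negative score means more quench and so TMEM16A activation or potentiation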
Target sequence (Q8BHY3 whole entry, looked up): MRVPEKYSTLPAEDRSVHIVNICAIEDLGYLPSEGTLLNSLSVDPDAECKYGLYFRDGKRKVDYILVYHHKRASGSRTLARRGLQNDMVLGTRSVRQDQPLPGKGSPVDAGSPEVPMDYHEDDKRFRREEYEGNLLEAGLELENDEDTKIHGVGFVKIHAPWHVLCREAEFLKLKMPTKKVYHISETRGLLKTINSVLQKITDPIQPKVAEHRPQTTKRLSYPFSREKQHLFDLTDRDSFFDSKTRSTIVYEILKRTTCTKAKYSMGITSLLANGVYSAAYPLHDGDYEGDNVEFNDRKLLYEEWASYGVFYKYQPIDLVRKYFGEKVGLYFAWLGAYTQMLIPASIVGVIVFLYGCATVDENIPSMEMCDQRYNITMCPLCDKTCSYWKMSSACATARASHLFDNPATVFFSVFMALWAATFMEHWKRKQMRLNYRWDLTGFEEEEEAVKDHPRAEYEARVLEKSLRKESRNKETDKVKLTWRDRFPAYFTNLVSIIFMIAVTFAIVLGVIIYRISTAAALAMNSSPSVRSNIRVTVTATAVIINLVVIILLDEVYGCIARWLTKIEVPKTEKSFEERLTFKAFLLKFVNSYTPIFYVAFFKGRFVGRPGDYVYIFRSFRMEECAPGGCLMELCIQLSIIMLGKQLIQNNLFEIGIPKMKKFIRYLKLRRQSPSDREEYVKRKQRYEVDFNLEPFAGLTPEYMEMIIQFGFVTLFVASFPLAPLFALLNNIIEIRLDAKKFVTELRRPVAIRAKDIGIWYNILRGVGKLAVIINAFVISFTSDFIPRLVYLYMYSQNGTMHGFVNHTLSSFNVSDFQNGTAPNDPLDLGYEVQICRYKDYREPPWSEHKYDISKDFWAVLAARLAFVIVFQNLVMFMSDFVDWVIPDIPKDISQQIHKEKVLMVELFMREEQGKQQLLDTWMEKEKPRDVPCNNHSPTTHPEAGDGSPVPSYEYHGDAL
NR3A LBD binder: modulates the human NR3A ligand-binding domain; AID 1259313; Tm shift relative to glycine control, % at 25 µM; NR3A LBD differential scanning fluorimetry, Tm shift; 0% = protein alone, 100% = glycine-bound protein; 2.5% of 340,000 active;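 active = melting temperature shift of at least 10% of the positive control shift, at one fixed dose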
CRFBP-R2 block: blocks CRF-induced signaling of the CRF-BP/CRF-R2 complex. 0.59% of 350,000 active. HEK293 CRF-R2/CRF-BP, CRF-induced calcium fluorescence. inhibition, % at 11.8 µM;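 active = inhibition of the ligand-induced calcium signal above about 50% at the single tested concentration, limit read from the data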
ANO1 block: blocks the mouse calcium-activated chloride channel TMEM16A | 1.2% of 310,000 active | Q8BHY3 | normalized B-score (activity score, 25-100; higher = stronger inhibition) at 10 µM | HEK293 TMEM16A/YFP iodide influx fluorescence, ionomycin;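 active = ratio plate-corrected score three or more library SD toward inhibition, starting fluorescence score within five deviations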;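 also: score derived from kinetic fluorescence span divided by baseline fluorescence per well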
MPTP block: blocks calcium-induced mitochondrial swelling; isolated mouse mitochondria, Ca2+ swelling absorbance, 30 min; inhibition, % at 10 µM; 1.4% of 360,000 active; AID 602449;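 active = inhibition of 50% or more, scaled per plate between neutral and stimulator controls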;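 also: 0% = DMSO wells given calcium and 100% = 1 mM EGTA wells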
* marks the source's active call; other numbers are inactive results.

Results for CCOC(=O)CNC(=O)N1CCCC(N(C)CCc2ccccc2)C1 (stereo not drawn) ?
CRFBP-R2 agonist: 0; TMEM16A act: inactive; NR3A LBD binder: 0; CRFBP-R2 block: 12; ANO1 block: inactive; MPTP block: 0

How did Cc1nn(Cc2ccccc2)c2ncccc12 do in these assays?
CRFBP-R2 agonist: -1; TMEM16A act: inactive; NR3A LBD binder: 2; CRFBP-R2 block: -2; ANO1 block: inactive; MPTP block: 0

Results for CCCNC(=O)CN(CCc1ccccc1)S(C)(=O)=O ?
CRFBP-R2 agonist: -2; TMEM16A act: inactive; NR3A LBD binder: 13*; CRFBP-R2 block: 0; ANO1 block: inactive; MPTP block: 1

How did C=C(C)COc1ccc(-c2nc(N)ncc2-c2ccc(Br)cc2)c(O)c1 do in these assays?
CRFBP-R2 agonist: 4; TMEM16A act: inactive; NR3A LBD binder: 12*; CRFBP-R2 block: 4; ANO1 block: inactive; MPTP block: 2

What do the screens show for `Cc1ccc(C(=O)Nc2ccc(S(=O)(=O)N3CCCC3)cc2)s1`?
CRFBP-R2 agonist: -1; TMEM16A act: inactive; NR3A LBD binder: 24*; CRFBP-R2 block: -1; ANO1 block: inactive; MPTP block: 3

What do the screens show for `COc1cccc(C(C)(O)c2nc(-c3ccccc3)cs2)c1` (stereo not drawn)?
MPTP block: 3

How did CC(C)CN(C(=O)COC(=O)c1c2c(nc3ccccc13)CCC2)c1c(N)n(Cc2ccccc2)c(=O)[nH]c1=O do in these assays?
CRFBP-R2 agonist: 1; TMEM16A act: inactive; NR3A LBD binder: -5; CRFBP-R2 block: -14; ANO1 block: inactive; MPTP block: 1

How did OC(CNCc1ccccc1)c1ccccc1 (stereo not drawn) do in these assays?
CRFBP-R2 agonist: 0; TMEM16A act: inactive; NR3A LBD binder: 7; CRFBP-R2 block: 6; ANO1 block: inactive; MPTP block: 1

How did COc1cccc(CN(C)C(=O)c2cc(-c3ccc(F)cc3)nc3ccccc23)c1 do in these assays?
CRFBP-R2 agonist: -1; TMEM16A act: inactive; NR3A LBD binder: -10; CRFBP-R2 block: -11; ANO1 block: 100*; MPTP block: 0

What do the screens show for `C/C=C(\C)C(=O)OC1[C@H](OC(C)=O)C2(CO)C(CC1(C)C)C1=CCC3C4(C)CCC(O[C@@H]5O[C@H](C(=O)O)[C@@H](O[C@@H]6O[C@H](CO)[C@@H](O)[C@H](O)[C@H]6O)[C@H](O)[C@H]5O[C@H]5O[C@H](CO)[C@@H](O)[C@H](O)[C@H]5O)[C@](C)(CO)C4CCC3(C)[C@]1(C)C[C@H]2O` (stereo partly drawn)?
CRFBP-R2 agonist: 159*; TMEM16A act: -16*; NR3A LBD binder: -2; CRFBP-R2 block: -65; MPTP block: -2

What do the screens show for `CCC(C)[C@H](NC(=O)[C@@H]1Cc2ccccc2CN1C(=O)OC(C)(C)C)C(=O)NCC1CCC(C(=O)O)CC1` (stereo partly drawn)?
CRFBP-R2 agonist: -3; TMEM16A act: inactive; NR3A LBD binder: 0; CRFBP-R2 block: 81*; ANO1 block: inactive; MPTP block: 0

How did Cc1ccc(Cl)cc1N1CCN(C(=O)Cc2cn(C)c3ccccc23)CC1 do in these assays?
CRFBP-R2 agonist: -4; TMEM16A act: inactive; NR3A LBD binder: -8; CRFBP-R2 block: 8; ANO1 block: inactive; MPTP block: 0

Results for O=C(COC(=O)c1ccncc1)Nc1cc(S(=O)(=O)N2CCOCC2)ccc1Cl ?
CRFBP-R2 agonist: -2; TMEM16A act: inactive; NR3A LBD binder: 1; CRFBP-R2 block: 67*; MPTP block: -3

Results for COc1ccccc1C(=O)COC(=O)c1c(-c2ccccc2)noc1C ?
CRFBP-R2 agonist: 1; TMEM16A act: inactive; CRFBP-R2 block: 50*; ANO1 block: inactive; MPTP block: 1

What do the screens show for `C=CCN(C(=O)Nc1ccc(Cl)cc1)C1CC(=O)N(c2ccc(OC)cc2)C1=O` (stereo not drawn)?
CRFBP-R2 agonist: -1; TMEM16A act: inactive; NR3A LBD binder: 1; CRFBP-R2 block: 13; ANO1 block: inactive; MPTP block: 0

What do the screens show for `Cc1cc(NS(=O)(=O)c2ccc(NC(=O)/C=C/c3ccccc3)cc2)no1`?
CRFBP-R2 agonist: -1; TMEM16A act: inactive; NR3A LBD binder: -7; CRFBP-R2 block: -4; ANO1 block: inactive; MPTP block: 0
